Measurements published in publication PMC9574860, “Chemical Toolkit for PARK7: Potent, Selective, and High-Throughput” (Journal of Medicinal Chemistry, 2022).
In all, about 7,900 compounds went through this assay and about 400 (5.1%) showed an effect of 50% or more. For the sample, strong results were picked, then their nearest neighbours and some compounds at random.

These compounds were tested against Parkinson's disease protein 7 (PARK7/DJ1) (human, UniProt Q99497) (assay: primary screen, percent inhibition; read as competition with a fluorescent probe by fluorescence polarization; higher = more effect of the substance). Conditions: 100 µM.
Parkinson's disease protein 7 (PARK7/DJ1), sequence (Q99497 whole entry, looked up, the tested form may be a part): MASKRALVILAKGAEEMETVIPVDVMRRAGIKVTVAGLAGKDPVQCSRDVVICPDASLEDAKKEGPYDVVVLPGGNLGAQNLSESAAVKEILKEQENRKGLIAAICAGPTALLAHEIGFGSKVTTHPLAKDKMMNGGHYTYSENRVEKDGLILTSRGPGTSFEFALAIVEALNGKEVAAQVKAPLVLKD
In short: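 Covalent fragments at 100 μM final were incubated 2 h with 0.2 μM PARK7, then 20 nM probe JYQ-107 added for a further 2 h. Fluorescence polarization read at 480/520 nm; relative FP loss versus reference controls gave remaining enzyme activity.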
For `CC(NC(=O)Oc1ccccc1)C(=O)O` (centres unmarked), the Inhibition % was 10.1%. In the case of `O=C1NC(C2CC2)C1C1CC1` (centres unmarked), the Inhibition % is reported as 6.35%. `Cc1ccc(C(=O)CCl)s1` was tested, and the Inhibition % was 28.1%. With `Cc1cc(F)ccc1OS(=O)(=O)c1cnn(C)c1` the Inhibition % was 9.05%. `O=C(O)c1cc(S(=O)(=O)F)cs1` showed an Inhibition % of 90%. Compound `C=CC(=O)N1CCCC(c2nnc3n2CCC3)C1` (centres unmarked) has an Inhibition % of 5.59%. In the case of `O=c1c2sccc2nc(S)n1CCCN1CCOCC1`, the Inhibition % is reported as 1.46%. Compound `CC1(C)OB(C2CNC2)OC1(C)C.O=C(O)C(F)(F)F` has an Inhibition % of 11.6%. `CNC(=O)CNS(=O)(=O)C=Cc1ccc(Cl)cc1` gave an Inhibition % of 0.98%. `CCn1nc(C)c(C(=O)Nc2cccc(S(=O)(=O)F)c2)c1Cl` gave an Inhibition % of 8.14%. `C=CC(=O)Nc1cc2ccccc2nn1` was tested, and the Inhibition % was 95%. For `CCOc1ccc(S(=O)(=O)n2nc(C)cc2C)cc1`, the Inhibition % was 3.86%. Work on `CC(C)N(C)S(=O)(=O)c1ccc(NC(=O)CCl)cc1` yielded an Inhibition % of 83.8%. `CC1(C)C(=O)NC1c1ccco1` (centres unmarked) was tested, and the Inhibition % was 1.96%. `O=C1OCCC1N1CCOC(c2ccc(Cl)cc2)C1` (centres unmarked) was tested, and the Inhibition % was 7.62%. For `C=CC(=O)N(C)CC(=O)Nc1cc(C)on1`, the Inhibition % was 7.52%. `COc1cc(NC(=O)CCl)c(Cl)cc1C(=O)O` showed an Inhibition % of 13.3%. `FC(F)(F)c1ccc(S)nn1` gave an Inhibition % of 25.5%. Work on `CCC1CN(C(=O)CCl)CCO1` (centres unmarked) yielded an Inhibition % of 33.6%. `O=C(CCl)Nc1ccc2c(c1)CCC2` gave an Inhibition % of 57.8%. Work on `O=C(CCl)NC(=O)c1ccc(Cl)cc1` yielded an Inhibition % of 19.6%. In the case of `O=c1cnc2ccccc2n1CCS(=O)(=O)F`, the Inhibition % is reported as 13.8%. `CC(C)(C)OC(=O)N1CCCC(S(=O)(=O)F)C1` (centres unmarked) gave an Inhibition % of 10.7%. With `Cc1ccc(Oc2ccccc2NC(=O)CCl)cc1` the Inhibition % was 2.56%. For `Cc1cccc(-n2cc(C(=O)CCl)nn2)c1`, the Inhibition % was 95.4%. `O=C(CCl)Nc1ccc(N2CCCC2)cc1` showed an Inhibition % of 7.34%. For `O=C(CCl)N1CCC(C(=O)N2CCCCC2)CC1`, the Inhibition % was 18.3%. For `OB(O)c1ccc(OCc2ccc(Cl)cc2)cc1`, the Inhibition % was -0.814%. `Cc1cc(NC(=O)CCl)no1` gave an Inhibition % of 3.42%. For `O=C(CCl)Nc1ccc(F)c(F)c1F`, the Inhibition % was 32.8%. Compound `CCn1ncc(C(=O)CCl)n1` has an Inhibition % of 87.8%. `CCN(CC)C(=O)Oc1ccc(N2CCCC2)cc1` showed an Inhibition % of -3.98%. With `O=S(=O)(F)c1ccc2ccccc2n1` the Inhibition % was 69.3%. With `C=CC(=O)NCCC(=O)N1c2ccccc2CCC1C` (centres unmarked) the Inhibition % was 5.89%. In the case of `CC1(C)OB(c2cccc(S(N)(=O)=O)c2)OC1(C)C`, the Inhibition % is reported as 2.2%. In the case of `COc1cccc(NC(=O)CN(C)C(=O)CCl)c1`, the Inhibition % is reported as 95.9%. With `O=C(CCl)Nc1cccc(C(=O)O)c1` the Inhibition % was 13.2%. In the case of `COc1ccc(B2OC(C)(C)C(C)(C)O2)c(C#N)c1`, the Inhibition % is reported as 7.16%. Compound `O=C1OCCC1Sc1nnc(-c2ccncc2)o1` (centres unmarked) has an Inhibition % of 6.02%. In the case of `C=CC(=O)N1CC2(CCOCC2)c2ccccc21`, the Inhibition % is reported as 7.61%. With `Cc1cccc(OCCNC(=O)n2ccnc2)c1` the Inhibition % was 92.6%. `C#CC(=O)Nc1cc2ccccc2cc1C(=O)O` gave an Inhibition % of 29.8%. In the case of `CN(CC1CCCCC1)C(=O)CCl`, the Inhibition % is reported as 50%. `CC1(C)OB(c2ccc(OCCc3ccccn3)cc2)OC1(C)C` showed an Inhibition % of -0.0918%. `O=C1CN=C(S)N1c1ccccc1Cl` gave an Inhibition % of 5.52%. `CC1CCc2ccccc2N1C(=O)CCl` (centres unmarked) was tested, and the Inhibition % was 100%. With `C=CC(=O)N1CCOC[C@@H]1CC(C)C` the Inhibition % was 6.89%. In the case of `O=C(CCl)Nc1ccccc1SC(F)F`, the Inhibition % is reported as 9.47%. Work on `O=c1[nH]c(=O)n(CCC2OCCO2)cc1Cl` yielded an Inhibition % of 5.36%. In the case of `Cc1cc(NS(=O)(=O)c2ccc(S(=O)(=O)F)cc2)c[nH]c1=O`, the Inhibition % is reported as 92.6%. `Cc1noc(C)c1Cn1c(-c2ccccc2)noc1=O` gave an Inhibition % of 14.3%. With `COc1ccccc1CNC(=O)CCl` the Inhibition % was 28%. In the case of `Cc1ccc(-n2cc(SC(=O)N(C)C)cn2)cc1`, the Inhibition % is reported as 6.2%. `CS(=O)(=O)c1ccc(CNC(=O)CCl)cc1` showed an Inhibition % of 10.2%. With `Cc1ccc(C=CS(=O)(=O)NCCC(=O)O)cc1` the Inhibition % was 5.97%. In the case of `CN(Cc1ccc(Cl)s1)C(=O)CCl`, the Inhibition % is reported as 30.4%. For `CCn1c(C)cc(C(=O)Cn2cnc(C#N)n2)c1C`, the Inhibition % was 0.239%. `C=CC(=O)NCCC1CCCCO1` (centres unmarked) gave an Inhibition % of 2.29%. In the case of `CC(=O)NCc1ccc(S(=O)(=O)NC(=O)CCl)cc1`, the Inhibition % is reported as 3.06%. Work on `Cl.O=C(CCl)Nc1ccncc1` yielded an Inhibition % of 14.4%. With `C=CC(=O)N1CCCC(CC#N)C1` (centres unmarked) the Inhibition % was 5.07%. `Cc1ccc(C(=O)CCl)cc1` gave an Inhibition % of 32.3%. In the case of `N#Cc1nccnc1N1CCc2c(F)ccc(F)c2C1`, the Inhibition % is reported as 41%. Compound `CCN(CC)S(=O)(=O)c1cc(NC(=O)CCl)ccc1C` has an Inhibition % of 7.16%. `Cc1cc(C(=O)CCl)c(C)n1CC(F)(F)F` was tested, and the Inhibition % was 1.46%. In the case of `Cn1ncc(C(=O)O)c1C#N`, the Inhibition % is reported as 13.7%. `CN1CCN(C(=O)CCl)CC1.Cl` gave an Inhibition % of 1.98%. Work on `COc1cc(CO)ccc1B1OC(C)(C)C(C)(C)O1` yielded an Inhibition % of 4.39%. With `O=c1[nH]c(-c2ccccc2)no1` the Inhibition % was 34.7%. For `O=C(N1CCc2sccc2C1)n1ccnc1`, the Inhibition % was 15.4%. Compound `O=C(CCl)Nc1ccc2c(c1)OC1(CCCCC1)O2` has an Inhibition % of 93.3%. With `O=C1OCCC1Sc1ncnc2ccsc12` (centres unmarked) the Inhibition % was 3.13%. `Cn1c(S)nc2ccccc2c1=O` showed an Inhibition % of 3.7%. `O=C(CCl)NC(=O)c1ccco1` gave an Inhibition % of 22.8%. For `O=C1CC(C(F)(F)F)N(C(=O)CCl)c2ccccc2N1` (centres unmarked), the Inhibition % was 53%. With `O=c1c2ccsc2ncn1CCS(=O)(=O)F` the Inhibition % was 19.7%. `Cl.O=C(CCl)Nc1ccccn1` gave an Inhibition % of 14.1%. `O=C(CCl)c1cc2c3c(c1)CC(=O)N3CCC2` showed an Inhibition % of 21.1%. `CC1CC(N2CCN(C)c3ccccc3C2)C(=O)O1` (centres unmarked) gave an Inhibition % of 0.987%. In the case of `O=C(CCCl)Nc1ccc2c(c1)OCCO2`, the Inhibition % is reported as 7.65%. `N#Cc1ccc(S(=O)(=O)F)cc1` gave an Inhibition % of 60.6%. In the case of `CC1(C)OB(c2cccc(OCCCN3CCCC3)c2)OC1(C)C`, the Inhibition % is reported as 1.19%. Compound `O=C(CCl)Nc1cccc2cccc(C(=O)O)c12` has an Inhibition % of 11.2%. With `Cc1cc(C)n(S(=O)(=O)c2ccc(C)c(C)c2)n1` the Inhibition % was 3.92%. `CC(Cl)Cc1cc2ccc(O)cc2oc1=O` (centres unmarked) showed an Inhibition % of 12.3%. Compound `O=C1OCCC1n1nnc(-c2ccc(F)cc2)n1` (centres unmarked) has an Inhibition % of 4.53%. With `CC(=O)Nc1ccc(C(=O)CCl)cc1` the Inhibition % was 82.5%. For `C=CC(=O)N1CCCC(N(C)Cc2noc(C)n2)CC1` (centres unmarked), the Inhibition % was 1.13%. Compound `Cl.O=C(CCl)Nc1ccc(CN2CCOCC2)cc1` has an Inhibition % of 40.1%. In the case of `O=C(CCl)NCCc1ccc2c(c1)OCCO2`, the Inhibition % is reported as 47.9%. Compound `CN(Cc1ccc(F)cc1)C(=O)CCl` has an Inhibition % of 39.9%. `CC(=O)N1c2ccc(C(=O)CCl)cc2CC1C` (centres unmarked) gave an Inhibition % of 5.96%. With `O=C(N[C@H]1CC[C@@H](CS(=O)(=O)F)C1)c1cccs1` (racemic) the Inhibition % was 96.8%. `O=C(CCl)Nc1ccc2c(c1)OC(F)(F)O2` was tested, and the Inhibition % was 37.9%. For `Cc1ccc(S(=O)(=O)F)cc1`, the Inhibition % was 2.62%. Work on `C=CC(=O)N1CCC12CCOC2` (centres unmarked) yielded an Inhibition % of 7.06%. In the case of `CC1(C)OB(c2cc(Cl)cc(Cl)c2)OC1(C)C`, the Inhibition % is reported as 81%. In the case of `CN(c1ccccc1)S(=O)(=O)C=Cc1ccccc1`, the Inhibition % is reported as 4.34%. For `COc1ccc(CS)c(OC)c1`, the Inhibition % was 5.78%. `COC(=O)c1cc([N+](=O)[O-])cc(B2OC(C)(C)C(C)(C)O2)c1C` gave an Inhibition % of 12.9%. For `C=CC(=O)N1CCC(c2cc3ccccc3[nH]2)C1` (centres unmarked), the Inhibition % was 13.2%. `O=C(CCl)Nc1cc2ccccc2cc1C(=O)O` gave an Inhibition % of 66.3%. With `Cc1cc(F)c(C(=O)CCl)cc1F` the Inhibition % was 5.49%. `COc1cccc(CNC(=O)n2ccnc2)c1` gave an Inhibition % of 95.1%. Compound `C=CCNS(=O)(=O)C=Cc1ccccc1` has an Inhibition % of 7.29%. For `C=CC(=O)NC1(c2ccc(C(F)(F)F)cc2)CC1`, the Inhibition % was 6.09%. `CC(OS(C)(=O)=O)C(C)c1ccc2ccccc2n1.Cl` (centres unmarked) was tested, and the Inhibition % was 24.3%. Work on `O=C1N(c2ccccc2)C(c2ccco2)C1(F)F` (centres unmarked) yielded an Inhibition % of 3.32%. Compound `CCN(C(=O)Cn1c(S)nc2ccccc2c1=O)C1CC1` has an Inhibition % of 0.694%. In the case of `CC1CC(N2CCC(O)CC2)C(=O)O1` (centres unmarked), the Inhibition % is reported as 5.67%. `O=C(CCl)NCc1ccc(C(=O)N2CCOCC2)cc1` showed an Inhibition % of 19.5%. Work on `O=C(Nc1ccccc1)c1cccnc1S` yielded an Inhibition % of 3.52%. In the case of `CC1(C)OB(c2ccnn2-c2ccccc2)OC1(C)C`, the Inhibition % is reported as 14.9%. For `COc1ccc2[nH]c(CCCCl)nc2n1.Cl`, the Inhibition % was 23.2%. `CC(C)N1CCC(NC(=O)CCl)CC1.Cl` showed an Inhibition % of 2.57%. In the case of `Cc1ccc(C(=O)O)cc1S(=O)(=O)F`, the Inhibition % is reported as 99.4%. Work on `OB(O)C1CCN(Cc2cc(-c3ccccn3)n[nH]2)C1` (centres unmarked) yielded an Inhibition % of 29.8%. `O=C(Nc1cccc(S(=O)(=O)F)c1)C1(CF)CCOCC1` gave an Inhibition % of 95.3%. Compound `CN(c1ccn(C)n1)S(=O)(=O)c1ccccc1S(=O)(=O)F` has an Inhibition % of 97.9%. `CC(=O)Nc1ccc(S(=O)(=O)F)cc1` was tested, and the Inhibition % was 15.8%. `O=c1[nH]c(=O)n(C2CC2)c2nc(C3CC3)nc(S)c12` was tested, and the Inhibition % was 3.15%. With `C#CCN1CCN(c2oc(-c3ccco3)nc2C#N)CC1` the Inhibition % was 53.7%. Compound `O=S(=O)(F)c1ccc(C(F)(F)F)nn1` has an Inhibition % of 8.52%. In the case of `O=C(C1CCOCC1)N1CCOC(CS(=O)(=O)F)C1` (centres unmarked), the Inhibition % is reported as 13.3%. With `C=CC(=O)NCC1CCSCC1` the Inhibition % was 2.54%. `C=CC(=O)N1CCCCC1c1noc(C)n1` (centres unmarked) showed an Inhibition % of 3.88%. Work on `C=CC(=O)Nc1ccc(OCC)c(CO)c1` yielded an Inhibition % of 4.38%. `N#CN(CC(=O)N1CCNC1=O)c1ccccc1` showed an Inhibition % of 3.42%.
